High-throughput results (PubChem BioAssay)
PI4K2A block: inhibitors of human PI4K2A. Q9BTU6. activity change, negative = inhibition, % at 76.9 µM. purified PI4K2A, ADP-Glo luminescence, 1 h; active compounds read low. AID 1346378. 420,000 compounds, 0.13% hits; in the data active means activity change below about -50%; inconclusive means mostly about -30% to -49%
Target sequence (Q9BTU6 whole entry, looked up): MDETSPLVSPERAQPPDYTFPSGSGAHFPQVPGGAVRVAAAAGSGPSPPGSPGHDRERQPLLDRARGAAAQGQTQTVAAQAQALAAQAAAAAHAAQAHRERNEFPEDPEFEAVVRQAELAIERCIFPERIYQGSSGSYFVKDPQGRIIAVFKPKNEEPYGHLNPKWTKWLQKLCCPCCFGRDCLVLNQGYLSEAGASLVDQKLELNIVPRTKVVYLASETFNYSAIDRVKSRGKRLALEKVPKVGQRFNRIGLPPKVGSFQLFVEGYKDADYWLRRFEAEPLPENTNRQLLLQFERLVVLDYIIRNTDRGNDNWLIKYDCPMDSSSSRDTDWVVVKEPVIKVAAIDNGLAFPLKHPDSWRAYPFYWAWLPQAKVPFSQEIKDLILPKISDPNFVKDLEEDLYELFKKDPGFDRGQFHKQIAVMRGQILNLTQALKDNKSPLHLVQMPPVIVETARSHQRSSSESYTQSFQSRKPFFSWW
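PI4K2A activity was measured by ADP-Glo luminescence: enzyme (4 ug/mL stock) and phosphatidylinositol (1.2 mM stock) in Tris pH 7.5/MgCl2/EGTA/Triton X-100 buffer were reacted with ATP (300 microM stock) for one hour at ambient temperature.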
Pin1 inhibitor: human Pin1 inhibition; Q13526; AID 504891; Pin1 FP peptide displacement, HiFluor488, 10 min; Potency, µM (top dose mostly 115 µM), usual class: inhibitors; 390,000 compounds, 0.009% hits; active means well fitted inhibition curve with a large enough effect in the polarisation, with a control signal flat, not every such curve was filed as active; inconclusive means small, poorly fitted or top-dose-only effect, or effect the other way, or a change in a side signal; inactive means no such curve, though single readings can be large or run the other way; the % refers to the polarisation
Tb PGK inh: blocks T. brucei phosphoglycerate kinase; P07378; PGK/GAPDH coupled, Kinase-Glo luminescence, 60 min; Potency, µM (series often up to 57.5 µM), usual class: inhibitors; 380,000 compounds, 0.043% hits; active means well fitted inhibition curve with a large enough effect; inconclusive means small, poorly fitted or top-dose-only effect; inactive means no such curve, though single readings can be large or run the other way; further: nearly all actives have a fitted effect of over 60% in size
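Recombinant glycosomal PGK reaction used 1,3-bisphosphoglycerate generated in-well by GAPDH (100nM final) in 100mM TEA pH 7.6, 5mM MgCl2, 0.01% Tween-20. After 60 minutes at room temperature, ATP was read by Kinase-Glo Plus luminescence end-point.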
PI5P4K alpha inh: blocks human PI5P4K alpha kinase activity | P48426 | AID 652105 | 330,000 compounds, 1.2% hits | PI5P4Kalpha enzyme, ADP-Glo luminescence, 60 min; active compounds read low | max response, %; active means max response of -50% or lower; inconclusive means between -30% and -50%; inactive means -30% or higher; further: value at the top dose of about 77 µM
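Luminescence from ADP-Glo served as readout of PI5P4Kalpha activity in a qHTS format. Reaction: enzyme, substrate, compound, ATP at 5 microM final, 60 min at RT.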
Numbers stand for hits; – = inactive; ? = inconclusive; · = not tested or not shown; ! = a repeat was not active. Many of the other results were omitted from the sample, so hits are more common in it than they were.

SMILES	PI4K2A block	Pin1 inhibitor	Tb PGK inh	PI5P4K alpha inh
CCNC(=S)Nc1ccc2cn[nH]c2c1	–	–	–	–
CCN(CC)CC(=O)Nc1c(C)cccc1C(=O)OC	–	·	·	·
OC[C@H]1O[C@@H](OCCc2ccc(O)cc2)[C@H](O)[C@@H](O)[C@H]1O	–	·	·	·
Oc1c(/C=C/C=C/C=Nc2ccccc2)sc(=S)n1Cc1ccccc1	–	–	–	-79
CCOC(=O)c1ccc(S(=O)(=O)Nc2nc3cc(S(=O)(=O)NC4=NCCCCC4)ccc3s2)cc1	–	–	–	-54
Cc1ccc(-c2n[nH]c(=S)n2/N=C/c2c(C)[nH]n(-c3ccccc3)c2=O)cc1	–	–	–	-58
Oc1ccc(/C=N/NC(=S)Nc2cccnc2)cc1	–	–	–	–
CCCCC(=O)OCC(=O)[C@H]1[C@H](C)C[C@H]2[C@@H]3C[C@H](F)C4=CC(=O)C=C[C@]4(C)[C@@]3(F)[C@@H](O)C[C@@]21C	–	·	·	·
Cc1cccc(C#Cc2ccccc2)n1	-50!	–	–	–
COc1cc(F)c(S(=O)(=O)N2CCCN(S(=O)(=O)c3ccc4c(c3)OCCO4)CC2)c(F)c1	·	–	·	·
Cc1cc(C)c(Nc2n[nH]c(=S)s2)cc1C	–	·	–	-90
Nc1ccc(S(=O)(=O)N2CCN(S(=O)(=O)c3ccc4c(c3)OCCO4)CC2)cc1	·	–	·	·
COC(=O)C1=C(C)NC(C)=C(C(=O)OCCc2ccc(N3CCN(C(c4ccccc4)c4ccccc4)CC3)cc2)C1c1cccc([N+](=O)[O-])c1 (centres undefined)	–	·	·	·
CSc1nc(C)cc(C)c1C#N	–	–	–	-50.1
COc1cc(N2C(=O)C=CC2=O)ccc1N1C(=O)C=CC1=O	–	?	–	-68.2
CCn1c(C)nc2cc(C(=O)N/N=C/c3ccc(O)c(O)c3O)ccc21	–	?	–	-74
COc1ccc(C2c3c(nc(CCc4ccccc4)[nH]c3=O)Oc3ccc4ccccc4c32)cc1OC (centres undefined)	·	–	·	·
CCCCN(CCCC)CCCNC(=O)C1CC(c2cc(C(F)(F)F)cc(C(F)(F)F)c2)=NO1 (centres undefined)	-66.3	–	–	–
COc1ccc(N=C2NC(=O)/C(=C/c3ccc(O)c(OC)c3)S2)cc1	–	?	–	-61.8
CC1(C)CC2(CC(c3ccccc3F)c3ccc(O)c(O)c3O2)NC(=S)N1 (centres undefined)	–	–	–	-56.0
COc1ccc(/C=C2\SC(=O)N(CC(=O)Nc3cccnc3)C2=O)cc1OC	–	–	·	–
Cc1nc(Nc2ccc(C(=O)O)cc2)nc(Nc2ccc(C(=O)O)cc2)c1[N+](=O)[O-]	–	–	–	-56
NS(=O)(=O)c1ccc(N/N=C/c2ccc(O)cc2O)c([N+](=O)[O-])c1	–	–	–	–
COc1ccc(C2Nc3ccccc3C(=O)N2Cc2ccccc2)cc1Oc1ccc(NC(C)=O)cc1 (centres undefined)	·	–	·	·
O=C(O)CSc1ncnc2sc3c(c12)CCC3	–	–	–	-68.0
SMILES	PI4K2A block	Pin1 inhibitor	Tb PGK inh	PI5P4K alpha inh
CCOC(=O)c1ccc(NC(=O)CSc2nnc(-c3cccc(C)c3)n2C)cc1	–	·	·	·
COc1ccc(C(=O)CSc2ccc(-c3ccccc3)nn2)cc1	–	–	–	–
Cc1cc2c(SCC(=O)Nc3cccc(O)c3)ncnc2s1	–	–	–	-74.4
COc1ccc(OC)c(/C=N/NC(=O)c2[nH]nc3c2CCc2ccccc2-3)c1	–	–	–	-51
O=C(O)c1ccc(-c2ccc(Cl)cc2Cl)o1	–	–	–	?
Cc1ccc(NC(=O)CN2C(=O)S/C(=C/c3ccc(-c4cc(C(=O)O)ccc4C)o3)C2=O)cc1C	–	?	20µM	·
O=C(COc1cccnc1[N+](=O)[O-])c1ccc(Cl)s1	–	?	–	-86
O=C(O)c1cc(N2N=C(C(F)(F)F)/C(=C/C=C/c3ccco3)C2=O)ccc1Cl	-66.7	·	?	-93.2
CCN1C(=O)N[C@@H](c2cccs2)C(C(=O)OC)=C1C	–	–	–	–
CCc1ccc(S(=O)(=O)c2cn(CC(=O)Nc3ccc(F)c(Cl)c3)c3ccccc3c2=O)cc1	–	–	–	·
CCOC(=O)CSc1nc2cc(OC)c(OC)cc2cc1C#N	·	–	·	·
O=C(O)/C=C\C(=O)Nc1ccc(Oc2ccccc2)cc1	–	–	–	·
CCC(=O)NC(c1ccc(F)cc1)c1cc(Cl)c2cccnc2c1O (centres undefined)	·	–	·	·
CCOc1ccc(Br)cc1C1C(C(=O)Nc2ccccc2OC)=C(C)Nc2nnnn21 (centres undefined)	–	–	–	·
CN1Cc2cc(C(=O)N3CCC(C4CCNCC4)CC3)ccc2N[C@@H](CC(=O)O)C1=O	–	·	·	·
C/C(=N\Nc1ccc(S(N)(=O)=O)cc1[N+](=O)[O-])c1ccco1	–	–	–	–
Cc1ccccc1Nc1c(-c2ccsc2)nc2c(C)cccn12	–	–	–	·
O=c1c(Cl)c(Cl)cnn1Cc1nnc(-c2ccc(Cl)cc2)o1	–	?	–	-58
